We go through 40 molecules from PubChem BioAssay (EPA / NIEHS).

The source made the active and inactive calls. How the source made its calls: active means hit-call score of the fitted dose curve at least 0.9, where 1 is the maximum; inactive means score below 0.9.

A short description of the experiment: APR_HepG2_p53Act_72hr: Apredica 72-hour HepG2 Assay for p53 Activation (AID 2282923).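 Further: average cellular p53 protein immunofluorescence intensity in HepG2 cells.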 The note with it: high-content imaging, actives raise or lower the signal. On the procedure: APR_HepG2_72hr is a cell-based, multiplexed-readout assay that uses HepG2, a human liver cell line, with measurements taken at 72 hours after chemical dosing in a 384-well plate.APR_HepG2_p53Act_72hr is one of 10 assay component(s) measured or calculated from the APR_HepG2_72hr assay. It is designed to make measurements of dna content, a form of viability reporter, as detected with fluorescence intensity signals by HCS Fluorescent Imaging technology.Data from the assay component APR_HepG2_p53Act_72hr was analyzed into 1 assay endpoint. This assay endpoint, APR_HepG2_p53Act_72hr, was analyzed with bidirectional fitting relative to DMSO as the negative control and baseline of activity. Using a type of viability reporter, measures of protein for gain or loss-of-signal activity can be used to understand the signaling at the pathway-level as they relate to the gene TP53. Furthermore, this assay endpoint can be referred to as a primary readout, because this assay has produced multiple assay endpoints where this one serves a signaling function. To generalize the intended target to other relatable targets, this assay endpoint is annotated to the dna binding intended target family, where the subfamily is tumor suppressor.
Cells were treated with dimethyl sulfoxide (DMSO) as a solvent control at a final concentration of 0.5% v/v or with compounds in DMSO with a resulting final DMSO concentration of 0.5% v/v. Compound treatment was done at concentrations of 0.39, 0.78, 1.56, 3.12, 6.24, 12.5, 25, 50, 100, and 200 uM in duplicate on each plate. Cells were treated with compounds for 1, 24, or 72 hr. Carbonyl […] m-chloro-phenylhydrazone (CCCP) and taxol were used as positive controls for mitochondrial function and cytoskeletal stability, respectively; DMSO served as the negative control for this experiment. Cells were fixed by the direct addition of 50 uL formaldehyde in Hank's Balanced Salt Solution (HBSS) to a final concentration of 3.7%. After incubation in the fixation medium for 30 min at room temperature (293-298 K), cells were rinsed twice with HBSS and treated with cell permeabilization buffer (16 uL of 0.5% Triton X-100) for 10 min at room temperature (293-298 K) before labeling. For mitochondrial membrane potential and mitochondrial measurements, pre-fixed cells were incubated with 50 uL of MitoTracker Red CMXRos (Invitrogen) at a concentration of 250 nM for 30 min before fixation. In the remaining cases, post-fixed cells were labeled by incubation with a multiplexed mixture of primary antibodies in HBSS for 60 min at room temperature (293-298 K) to detect immunoreactivity of c-Jun (1:500), phospho-histone H3 (1:100), phospho-histone H2A.x (1:200), p53 (1:400), alpha-tubulin (1:200) and Hoechst 33342 (2 ug/mL). Cells were labeled for multiplexed imaging on two separate plates: a) Hoechst 33342, MitoTracker Red, phospho-histone H3, and alpha-tubulin, and b) Hoechst 33342, phospho-histone H2A.x, and c-Jun. A final rinse with HBSS (50 uL) was performed before analysis. The primary and secondary antibodies for the proteins were phospho-histone H3 (rabbit anti-phospho-histone H3 and FITC-donkey anti-rabbit IgG), phospho-histone H2A.x (mouse anti-phospho-histone H2A.x and FITC-donkey anti-mouse IgG), c-Jun (rabbit anti-phospho-c-Jun and Cy3-donkey anti-rabbit IgG), p53 (sheep anti-p53 and Cy5-donkey anti-sheep IgG), alpha-tubulin (mouse anti-alpha-tubulin and Cy5-donkey anti-mouse IgG). These antibodies are available as the CellCiphr HepG2 assay kit (Millipore).Digital images of each well were captured using a Cellomics ArrayScan VTI (Thermo Scientific Cellomics) (0.8 NA objective, 0.63x optical coupler, and XF-93 filter set) at 20x magnification. The images were acquired using the autofocus feature of the ArrayScan instrument, which entails the following steps. First, the camera focuses on channel 1 (Hoechst 33342), where nuclei are identified. Second, a Z offset of 1 um is used for capturing mitochondria (MitoTracker Red). […]
Consider `C[C@]12C[C@H](O)[C@H]3[C@@H](CCC4=CC(=O)CC[C@@]43C)[C@@H]1CC[C@@H]2C(=O)CO`, for which the molecule was called inactive.
The same measure, in the same setting: next, `COC(=O)c1cccc(C)c1S(=O)(=O)NC(=O)Nc1nc(OCC(F)(F)F)nc(N(C)C)n1`: “inactive”; `COc1nc(C)nc(NC(=O)NS(=O)(=O)c2ccccc2OCCCl)n1`: “inactive”; `CCNc1nc(N)nc(Cl)n1`: “inactive”.
Still for that read-out and setting: next, `CCC(O)=C1C(=O)CC(C(=O)O)CC1=O` (stereo not given): “inactive”; `N[C@@H](Cc1cc(I)c(Oc2ccc(O)c(I)c2)c(I)c1)C(=O)O`: “inactive”; `CCCOC(=O)c1ccc(C(=O)OCCC)nc1`: “inactive”.
As to `CC(C)(c1ccc(O)cc1)c1ccc(O)cc1`, the call was inactive.
Same read-out and setting: next, `CCCCCCC(C)OC(=O)COc1nc(F)c(Cl)c(N)c1Cl` (stereo not given): “inactive”.
For `CCCCC(CC)CN1C(=O)C2C3C=CC(C3)C2C1=O` (stereo not given), the result was inactive.
On the same count and under the same terms, next, `COC(=O)c1ccccc1C(=O)O`: “inactive”.
Same read-out and setting: for `CCC(C)OC(=O)N1CCCCC1CCO` (stereo not given) the value was “inactive”.
Still for that read-out and setting: for `CN(C)C(=O)Nc1ccc(Cl)c(Cl)c1` the value was “inactive”.
Consider `O=C(c1ccccc1)C1CCCCC1`, for which the molecule was classed as inactive.
On the same count and under the same terms, next, `CCOC(=O)c1ccc(O)cc1`: “inactive”.
As to `CC(C)CCCCCCc1ccc(O)cc1`, the half-maximal activity concentration (AC50) (as a rule, the concentration at which the activity in the assay is half-maximal) is 29.7 µM (active).
Turning to `c1ccc(Nc2ccccc2)cc1`, the molecule was called inactive.
On to `CCOC(=O)COc1cc(-n2ncc(C(F)(F)F)c(C)c2=O)c(F)cc1Cl`, for which the molecule was classed as inactive.
Same read-out and setting: next, `C[C@]12CC[C@@H]3c4ccc(O)cc4C[C@@H](CCCCCCCCCS(=O)CCCC(F)(F)C(F)(F)F)[C@H]3[C@@H]1CC[C@@H]2O` (stereo not given in full): “inactive”; `Cc1nn(C)c(Oc2ccccc2)c1C=NOCc1ccc(C(=O)OC(C)(C)C)cc1`: “inactive”.
Still for that read-out and setting: next, `CCCOC(=O)NCCCN(C)C`: “inactive”; `COC(=O)c1ccc(CNS(C)(=O)=O)cc1S(=O)(=O)NC(=O)Nc1nc(OC)cc(OC)n1`: “inactive”.
Turning to `O=C(O)c1ccccc1`, the molecule was called inactive.
Turning to `CC(=O)S[C@@H]1CC2=CC(=O)CC[C@]2(C)[C@H]2CC[C@@]3(C)[C@@H](CC[C@@]34CCC(=O)O4)[C@H]12`, the half-maximal activity concentration (AC50) is 40.3 µM (active).
For `CCCCOC(=O)[C@@H](C)Oc1ccc(Oc2ccc(C(F)(F)F)cn2)cc1`, the molecule was called inactive.
On the same count and under the same terms, for `COC(=O)c1ccc(I)cc1S(=O)(=O)NC(=O)Nc1nc(C)nc(OC)n1` the value was “inactive”; for `O=C(O)C1(C(=O)Nc2ccc(Cl)cc2Cl)CC1`, “inactive”.
As for `C#C[C@]1(O)CC[C@H]2[C@@H]3CCC4=CC(=O)CC[C@@H]4[C@H]3CC[C@@]21CC`, the outcome was inactive.
On the same count and under the same terms, next, `CCCCC(CC)COC(=O)c1ccccc1C(=O)O` (stereo not given): “inactive”.
On to `CCOC(=O)NCCOc1ccc(Oc2ccccc2)cc1`, for which the outcome was inactive.
On the same count and under the same terms, next, `CCCCOC(=O)C(C)Oc1ccc(Oc2ccc(C(F)(F)F)cn2)cc1` (stereo not given): “inactive”.
Turning to `CCCN(CCC)c1c([N+](=O)[O-])cc(C(F)(F)F)c(N)c1[N+](=O)[O-]`, the call was inactive.
Still for that read-out and setting: next, `CCOC(=O)[C@H](C)Oc1ccc(Oc2nc3ccc(Cl)cc3o2)cc1`: “inactive”.
On the same count and under the same terms, next, `O=C(Nc1ccc([N+](=O)[O-])cc1Cl)c1cc(Cl)ccc1O`: “inactive”.
In the case of `COC(=O)c1c(Cl)nn(C)c1S(=O)(=O)NC(=O)Nc1nc(OC)cc(OC)n1`, the call was inactive.
Same read-out and setting: next, `CSC(=O)c1cccc2nnsc12`: “inactive”; `CC(C)(C)[C@@H](O)[C@@H](Cc1ccc(Cl)cc1)n1cncn1`: “inactive”.
Turning to `CC1(C)C(C=C(Cl)Cl)C1C(=O)OCc1cccc(Oc2ccccc2)c1` (stereo not given), the molecule was called inactive.
Same read-out and setting: next, `CCCN(CCC)C(=O)SCC`: “inactive”.
On to `CC(=O)[C@H]1CC[C@H]2[C@@H]3CCC4=CC(=O)CC[C@]4(C)[C@H]3CC[C@]12C`, for which the AC50 was 97.2 µM (active).
